Measurements from PubChem BioAssay AID1159580 (chemical genetic matrix, 2015).
The whole screen tested about 5,500 compounds, of which about 2,000 (36%) were called active. Inconclusive results (about 18%) are left out. Cut-off read from the data, not from the text of the source: active = normalized growth mostly below about 0.91 (no sharp cut-off); inconclusive = no clear call, values can overlap the other calls; inactive = mostly above about 0.92. The list shows a part of the results.

Assay: chemical genetic growth profiling, strain panel (AID 1159580);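 note: tested at 20 µM; growth read once vehicle control cultures reached saturation at 30 °C; 1 = growth at the plate median or of vehicle wells; lower values mean less growth of the strain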
Details: S. cerevisiae deletion strains, growth OD

Measured: normalized growth

COC(=S)Nc1cc(Cl)cc(Cl)c1
active: locus YDR477W, strain SNF1, hits give low values 0.685 | locus YER123W, strain YCK3, hits give low values 0.608 | locus YER133W, strain GLC7, hits give low values 0.559 | locus YGR040W, strain KSS1, hits give low values 0.662 | locus YGR092W, strain DBF2, hits give low values 0.452 | locus YHR030C, strain SLT2, hits give low values 0.577 | locus YHR079C, strain IRE1, hits give low values 0.499 | locus YJL157C, strain FAR1, hits give low values 0.679 | locus YKL067W, strain YNK1, hits give low values 0.704 | locus YKL203C, strain TOR2, hits give low values 0.697 | locus YLR113W, strain HOG1, hits give low values 0.458 | locus YLR403W, strain SFP1, hits give low values 0.569 | locus YML070W, strain DAK1, hits give low values 0.644 | locus YMR205C, strain PFK2 (second series), hits give low values 0.747 | locus YNL183C, strain NPR1, hits give low values 0.544 | locus YNL307C, strain MCK1 (second series), hits give low values 0.599 | locus YOL136C, strain PFK27, hits give low values 0.648 | locus YPL031C, strain PHO85, hits give low values 0.564 | locus YPL153C, strain RAD53, hits give low values 0.588 | locus YPL204W, strain HRR25, hits give low values 0.567 | locus YPL256C, strain CLN2, hits give low values 0.627
inactive: locus YAR019C, strain CDC15, hits give low values 0.938 | locus YBL105C, strain PKC1, hits give low values 0.94 | locus YBR135W, strain CKS1, hits give low values 0.935 | locus YBR136W, strain MEC1, hits give low values 0.94 | locus YBR160W, strain CDC28, hits give low values 0.935 | locus YDL017W, strain CDC7, hits give low values 0.938 | locus YDL028C, strain MPS1, hits give low values 0.939 | locus YDL101C, strain DUN1, hits give low values 0.949 | locus YDL108W, strain KIN28, hits give low values 0.943 | locus YDL132W, strain cdc53, hits give low values 0.95 | locus YDL214C, strain PRR2, hits give low values 0.702 | locus YDR052C, strain DBF4, hits give low values 0.935 | locus YDR054C, strain cdc34, hits give low values 0.959 | locus YDR226W, strain ADK1, hits give low values 0.921 | locus YFL009W, strain cdc4, hits give low values 0.912 | locus YFL029C, strain CAK1, hits give low values 0.919 | locus YFR003C, strain YPI1, hits give low values 0.941 | locus YFR019W, strain FAB1, hits give low values 0.828 | locus YFR028C, strain CDC14, hits give low values 0.966 | locus YGR052W, strain FMP48, hits give low values 0.698 | locus YHR082C, strain KSP1, hits give low values 0.633 | locus YHR205W, strain SCH9, hits give low values 0.659 | locus YIL147C, strain SLN1, hits give low values 0.929 | locus YJL095W, strain BCK1, hits give low values 0.584 | locus YJL128C, strain PBS2, hits give low values 0.935 | locus YJR016C, strain ILV3, hits give low values 0.925 | locus YJR066W, strain TOR1 (second series), hits give low values 0.653 | locus YJR066W, strain TOR1, hits give low values 0.604 | locus YKL048C, strain ELM1, hits give low values 0.816 | locus YKL101W, strain HSL1, hits give low values 0.762 | locus YKL193C, strain SDS22, hits give low values 0.919 | locus YLR133W, strain CKI1, hits give low values 0.742 | locus YMR001C, strain CDC5, hits give low values 0.935 | locus YMR277W, strain FCP1, hits give low values 0.932 | locus YNL006W, strain LST8, hits give low values 0.936 | locus YNL020C, strain ARK1, hits give low values 0.727 | locus YNL161W, strain CBK1, hits give low values 0.934 | locus YNL207W, strain RIO2, hits give low values 0.927 | locus YNL222W, strain SSU72, hits give low values 0.933 | locus YOL078W, strain AVO1, hits give low values 0.923 | locus YOR061W, strain CKA2, hits give low values 0.719 | locus YOR119C, strain RIO1, hits give low values 0.746 | locus YOR231W, strain MKK1, hits give low values 0.585 | locus YOR329C, strain SCD5, hits give low values 0.929 | locus YPL209C, strain IPL1, hits give low values 0.935 | locus YPR025C, strain CCL1, hits give low values 0.936 | locus YPR106W, strain ISR1, hits give low values 0.927 | locus YPR111W, strain DBF20, hits give low values 0.96 | strain NNK1, hits give low values 0.936 | strain TSCII, hits give low values 0.913
